Records with an inconclusive call do not appear. A call without a number means that no potency is given here. The source made the active and inactive calls. Unless noted, calls come from the whole dose curve; as a rule, active = well fitted curve in the direction sought with a large enough effect in the repeat runs; inconclusive = weak or mixed curves; inactive = no such curve, though single readings can be large; an effect the other way counts as inactive or inconclusive. Positions of bridges follow the written chain, without caps; N, C: chain ends. Non-standard residues stand in square brackets, D forms with d. Residues, ends and D or L forms follow the SMILES beside them. *: point of attachment. X1 = CC[C@@H](C)[C@@H](N)C1=N[C@H](C(=O)*)CS1; d(aIle) = CC[C@H](C)[C@@H](N)C(=O)O; dOrn = NCCC[C@@H](N)C(=O)O
Assays:
[1] = qHTS assay for small molecule agonists of the p53 signaling pathway (AID 651631; calls by dose curve; note: nearly all actives have a fitted effect of over 15% in size; note: potency is the fitted concentration of half-maximal effect); settings: HCT-116 p53RE-bla reporter, beta-lactamase FRET ratio, 16 h; series mostly up to 73.3 µM
Outline: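 Agonist mode screen using a stably integrated beta-lactamase gene under p53 response elements in HCT-116 cells. Compound exposure lasts 16 h at 37 °C; fluorescence intensity is measured following 2 h FRET substrate loading.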

[2] = qHTS assay for small molecules that induce genotoxicity in human embryonic kidney cells expressing luciferase-tagged ATAD5 (AID 651632); settings: HEK293T ATAD5-luciferase induction, 16 h; series mostly up to 83.3 µM; note: nearly all actives have a fitted effect of over 15% in size
Outline: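 Luminescent reporter readout, HEK293T ATAD5-luc line: 16 hr drug exposure (37C, 5% CO2) followed by Amplite, 30 min RT.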

[3] = qHTS assay for small molecule agonists of the p53 signaling pathway - cell viability (AID 651633; calls by dose curve; note: nearly all actives have a fitted effect of over 30% in size; note: potency is the fitted concentration of half-maximal effect); settings: p53RE-bla HCT-116 viability, ATP luminescence, 16 h; series mostly up to 83.3 µM
Outline: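 Viability counter-read: CellTiter-Glo luminescence (30 min, room temperature) in the same p53RE-bla plates. These plates had been exposed to compounds for 16 h at 37 C.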

[4] = qHTS assay for small molecules that induce genotoxicity in human embryonic kidney cells expressing luciferase-tagged ATAD5 - cell viability (AID 651634; calls by dose curve; note: nearly all actives have a fitted effect of over 25% in size); settings: HEK293T ATAD5-luc cells viability, CellTiter-Fluor, 15.5 h; series mostly up to 83.3 µM
Outline: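 Viability read: CellTiter-Fluor fluorescence, 30 min at 37C. Cells: HEK293T, luciferase-tagged ATAD5. Exposure: 15.5 hr, 37C, 5% CO2, compound or DMSO vehicle.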

[5] = qHTS assay for small molecule disruptors of the mitochondrial membrane potential - cell viability (AID 720634; calls by dose curve;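 note: human HepG2 liver cancer cells; nearly all actives have a fitted effect of over 20% in size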); settings: HepG2 viability, ATP luminescence (CellTiter-Glo), 1 h; series mostly up to 83.2 µM
Outline: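 HepG2, 1 hr compound, 37 C. ATP luminescence via CellTiter-Glo, 30 min RT, same well as m-MPI.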

[6] = qHTS assay for small molecule disruptors of the mitochondrial membrane potential (AID 720635); settings: HepG2 mitochondrial membrane potential, Mito-MPS dye ratio; series mostly up to 83.2 µM; note: potency is the fitted concentration of half-maximal effect
Outline: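 Mitochondrial membrane potential tracked with Mito-MPS dye, red aggregates (ex 540/em 590 nm) against green monomers (ex 490/em 535 nm). Compound treatment 1 hr at 37C, dye 30 min in HepG2.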

[7] = qHTS assay to test for compound auto fluorescence at 590 nm (red) in HepG2 cells (AID 720674); settings: HepG2 autofluorescence, red 540/590 nm, 1 h; series mostly up to 46 µM
Outline: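 We screened compounds on adherent HepG2 cells, incubating them for an hour at 37 C in 5% CO2 before reading emission at 590 nm under 540 nm excitation; values reflect equivalence to Rose Bengal sodium fluorescence.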

[8] = qHTS assay to test for compound auto fluorescence at 535 nm (green) in HepG2 cells (AID 720675); settings: green autofluorescence 485/535 nm, 1 h; series mostly up to 46 µM
[9] = qHTS assay to test for compound auto fluorescence at 460 nm (blue) in HEK293 cells (AID 720678); settings: blue autofluorescence 405/460 nm; series mostly up to 46 µM
Outline: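 Measured: blue fluorescence (Ex 405/Em 460 nm) of compound-treated HEK293 cells, incubated overnight at 37C with 5% CO2 and scaled to triamterene equivalents.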

[10] = qHTS assay to test for compound auto fluorescence at 590 nm (red) in HEK293 cells (AID 720679); settings: red autofluorescence 540/590 nm; series mostly up to 46 µM
Outline: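 Using HEK293 cells at 2,000 per well, the screen added 23 nL of each compound after cell attachment and incubated overnight (37C, 5% CO2). The plate reader then captured red-label fluorescence, Ex/Em 540/590nm.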

[11] = qHTS assay to test for compound auto fluorescence at 535 nm (green) in HEK293 cells (AID 720680); settings: green autofluorescence 485/535 nm; series mostly up to 46 µM
[12] = qHTS assay to test for compound auto fluorescence at 460 nm (blue) in HEK293 cell free culture (AID 720681); settings: cell-free medium, autofluorescence 405/460 nm (blue); series mostly up to 46 µM
Outline: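 Blue fluorescence (Ex 405/Em 460 nm, triamterene-equivalent) was read immediately after pin transfer of compound or DMSO into medium (DMEM, 10% FBS) without cells.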

[13] = qHTS assay to test for compound auto fluorescence at 535 nm (green) in HEK293 cell free culture (AID 720682); settings: cell-free medium, green autofluorescence 485/535 nm, active compounds read high; series mostly up to 46 µM
Outline: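 No cells present: wells hold DMEM supplemented with 10% FBS, into which compound or vehicle is pinned. Green emission is then recorded (485 nm excitation, 535 nm emission) and scaled to fluorescein.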

[14] = qHTS assay to test for compound auto fluorescence at 590 nm (red) in HEK293 cell free culture (AID 720683); settings: cell-free medium autofluorescence, Ex540/Em590 red; series mostly up to 46 µM
Outline: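 Red-channel autofluorescence of compounds in culture medium (DMEM, 10% FBS), no cells, measured at 540/590 nm. Rose Bengal sodium is the reference fluorophore for equivalence.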

[15] = qHTS assay to test for compound auto fluorescence at 590 nm (red) in HepG2 cell free culture (AID 720684); settings: cell-free medium autofluorescence, red 540/590 nm; series mostly up to 46 µM
Outline: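 Plate contents were MEM with 10% FBS plus test compound or DMSO, no cells. Fluorescence was recorded with 540 nm excitation and 590 nm emission.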

[16] = qHTS assay to test for compound auto fluorescence at 460 nm (blue) in HepG2 cell free culture (AID 720685); settings: Cell-free culture medium, blue autofluorescence 405/460 nm; series mostly up to 46 µM
Outline: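 Compound (23 nL) or DMSO pinned into cell-free MEM with 10% FBS; blue fluorescence read at 405/460 nm excitation/emission, expressed as auto-fluorescence equivalency to triamterene.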

[17] = qHTS assay to test for compound auto fluorescence at 535 nm (green) in HepG2 cell free culture (AID 720686); settings: Cell-free medium, green autofluorescence 485/535 nm; series mostly up to 46 µM
[18] = qHTS assay to test for compound auto fluorescence at 460 nm (blue) in HepG2 cells (AID 720687); settings: autofluorescence 405/460 nm, 1 h; series mostly up to 46 µM
Outline: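 Blue-channel autofluorescence (Ex/Em 405/460 nm, triamterene-equivalent) was measured after 1 hr compound exposure at 37 C, 5% CO2. Cells were HepG2, plated overnight at 37 C in MEM plus 10% FBS.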

[19] = biological target: Glucocorticoid receptor (Homo sapiens) (UniProt P04150); assay: qHTS assay to identify small molecule agonists of the glucocorticoid receptor (GR) signaling pathway (AID 720691; active = well fitted activation curve with a large enough effect in the signal ratio in the repeat runs, not every such curve was filed as active; the % refers to the signal ratio); settings: GR-bla HeLa, beta-lactamase reporter ratio, 18 h; activation: at 62.4 µM (top of the series)
Chain of Glucocorticoid receptor (Homo sapiens) (P04150 whole entry, looked up): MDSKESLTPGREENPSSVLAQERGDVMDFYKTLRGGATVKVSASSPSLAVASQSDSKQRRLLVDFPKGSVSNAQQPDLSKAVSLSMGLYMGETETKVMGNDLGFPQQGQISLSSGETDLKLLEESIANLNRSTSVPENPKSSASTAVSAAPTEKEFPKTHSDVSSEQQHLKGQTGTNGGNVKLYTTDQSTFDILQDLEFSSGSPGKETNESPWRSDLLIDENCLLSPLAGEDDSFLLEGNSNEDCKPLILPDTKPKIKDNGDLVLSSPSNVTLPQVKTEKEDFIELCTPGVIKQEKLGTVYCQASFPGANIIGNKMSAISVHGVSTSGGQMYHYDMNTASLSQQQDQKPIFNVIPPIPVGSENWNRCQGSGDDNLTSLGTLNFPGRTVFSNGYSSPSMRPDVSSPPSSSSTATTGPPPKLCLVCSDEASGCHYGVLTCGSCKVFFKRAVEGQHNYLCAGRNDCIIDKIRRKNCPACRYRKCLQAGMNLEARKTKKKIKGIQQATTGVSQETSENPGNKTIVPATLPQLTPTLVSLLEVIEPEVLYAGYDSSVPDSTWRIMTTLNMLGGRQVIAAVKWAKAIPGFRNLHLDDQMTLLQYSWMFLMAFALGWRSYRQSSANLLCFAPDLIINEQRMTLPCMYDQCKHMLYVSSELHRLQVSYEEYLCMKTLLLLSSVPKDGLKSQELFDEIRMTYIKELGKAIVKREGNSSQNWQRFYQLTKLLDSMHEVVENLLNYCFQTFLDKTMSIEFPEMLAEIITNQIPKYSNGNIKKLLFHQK
Outline: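 qHTS in GR-bla HeLa cells: 4 h settling at 37 C/5% CO2, 18 h compound incubation at 37 C, 2 h LiveBLAzer B/G FRET substrate at room temperature, fluorescence intensity measured.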

Row | Structure (SMILES) | Potency [1] | Potency [2] | Potency [3] | Potency [4] | Potency [5] | Potency [6] | outcome [7] | Potency [8] | Potency [9] | outcome [10] | outcome [11] | Potency [12] | outcome [13] | outcome [14] | outcome [15] | Potency [16] | Potency [17] | Potency [18] | Potency [19]
1 | N[C@H](C(=O)O)[C@@H]1CC(Cl)=NO1 | 2.98 µM (active) | inactive | 13.3 µM (active) | inactive | inactive | inactive | inactive | inactive | inactive | inactive | inactive | inactive | inactive | inactive | inactive | inactive | inactive | inactive | –
2 | CC(C)(C)C(=O)OCC(=O)[C@H]1CC[C@H]2[C@@H]3CCC4=CC(=O)CC[C@]4(C)[C@H]3CC[C@]12C | inactive | inactive | inactive | inactive | inactive | inactive | inactive | inactive | inactive | inactive | inactive | inactive | inactive | inactive | inactive | inactive | inactive | inactive | –
3 | CC[C@@H](C)[C@@H](N)C1=N[C@H](C(=O)N[C@@H](CC(C)C)C(=O)N[C@@H](CCC(=O)O)C(=O)N[C@@H](C(=O)N[C@@H]2CCCCNC(=O)[C@@H](CC(N)=O)NC(=O)[C@@H](CC(=O)O)NC(=O)[C@@H](Cc3cnc[nH]3)NC(=O)[C@@H](Cc3ccccc3)NC(=O)[C@@H]([C@H](C)CC)NC(=O)[C@@H](CCCN)NC2=O)[C@@H](C)CC)CS1 (X1-LE[d(aIle)][dK][dOrn][dI][dF][dH][dD][dN]; lactam 4-C) | inactive | inactive | inactive | inactive | inactive | inactive | inactive | inactive | inactive | inactive | inactive | inactive | inactive | inactive | inactive | inactive | inactive | inactive | –
4 | S=C1NC=NC2N=CNC12 (configuration not stated) | 3.44 µM (active) | inactive | 0.545 µM (active) | inactive | inactive | 4.86 µM (active) | inactive | inactive | inactive | inactive | inactive | inactive | inactive | inactive | inactive | inactive | inactive | inactive | –
5 | OCC1(CO)COC(C(Cl)(Cl)Cl)OC1 | inactive | inactive | inactive | inactive | inactive | inactive | inactive | inactive | inactive | inactive | inactive | inactive | inactive | inactive | inactive | inactive | inactive | inactive | inactive
6 | NC(=S)NS(=O)(=O)c1ccc(N)cc1 | inactive | inactive | inactive | inactive | inactive | inactive | inactive | inactive | inactive | inactive | inactive | inactive | inactive | inactive | inactive | inactive | inactive | inactive | –
7 | COc1ccc(/C=N/NC(=O)c2ccncc2)c(C(=O)O)c1OC | inactive | inactive | inactive | inactive | inactive | inactive | inactive | inactive | inactive | inactive | inactive | inactive | inactive | inactive | inactive | inactive | inactive | inactive | inactive
8 | CCOc1ccc(NC(=S)Nc2ccc(OCC)cc2)cc1 | inactive | inactive | inactive | inactive | inactive | 11.9 µM (active) | inactive | inactive | inactive | inactive | inactive | inactive | inactive | inactive | inactive | inactive | inactive | inactive | –
9 | Cc1ncc(C[n+]2csc(CCOP(=O)(O)O)c2C)c(N)n1 | inactive | inactive | inactive | inactive | inactive | inactive | inactive | inactive | inactive | inactive | inactive | inactive | inactive | inactive | inactive | inactive | inactive | inactive | inactive
10 | CN(Cc1ccccc1)Cc1ccccc1 | inactive | inactive | inactive | inactive | inactive | inactive | inactive | inactive | inactive | inactive | inactive | inactive | inactive | inactive | inactive | inactive | inactive | inactive | –
11 | CCC(=O)OC(OP(=O)(CCCCc1ccccc1)CC(=O)N1C[C@H](C2CCCCC2)C[C@H]1C(=O)O)C(C)C (some centres not stated) | inactive | inactive | inactive | inactive | inactive | inactive | inactive | inactive | inactive | inactive | inactive | inactive | inactive | inactive | inactive | inactive | inactive | inactive | inactive
